Data from PubChem BioAssay AID1159580 (chemical genetic matrix, 2015).
Out of some 5,500 compounds screened, about 2,000 (36%) were called active. About 18% were inconclusive and are not listed. The list shows a part of the results. Values without a mark were called inactive. Rule as the data show it: active = normalized growth mostly below about 0.91 (no sharp cut-off); inconclusive = no clear call, values can overlap the other calls; inactive = mostly above about 0.92.

Experiment: chemical genetic growth profiling, strain panel (AID 1159580);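 also: tested at 20 µM; growth read once vehicle control cultures reached saturation at 30 °C; 1 = growth at the plate median or of vehicle wells; lower values mean less growth of the strain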
Details: S. cerevisiae deletion strains, growth OD
[1] = locus YDL101C, strain DUN1, hits give low values
[2] = locus YHR030C, strain SLT2, hits give low values

With `CCc1ccn2cc(Nc3ccccc3Cl)nc2c1` as the compound, how does the normalized growth (locus YAR019C, strain CDC15, hits give low values) read?
The normalized growth was 0.983.

And the normalized growth (locus YBL105C, strain PKC1, hits give low values)?
The normalized growth was 0.976.

And the normalized growth (locus YBR135W, strain CKS1, hits give low values)?
The normalized growth was 0.98.

And the normalized growth (locus YBR136W, strain MEC1, hits give low values)?
The normalized growth was 0.968.

And the normalized growth (locus YBR160W, strain CDC28, hits give low values)?
The normalized growth was 0.971.

And the normalized growth (locus YDL017W, strain CDC7, hits give low values)?
Its normalized growth is 0.974.

And the normalized growth (locus YDL028C, strain MPS1, hits give low values)?
Its normalized growth is 0.98.

And the normalized growth [1]?
The normalized growth was 0.982.

What about the normalized growth (locus YDL108W, strain KIN28, hits give low values) of the same compound?
Its normalized growth is 0.976.

And the normalized growth (locus YDL132W, strain cdc53, hits give low values)?
The normalized growth was 0.985.

What about the normalized growth (locus YDL214C, strain PRR2, hits give low values) of the same compound?
The normalized growth was 0.945.

And the normalized growth (locus YDR052C, strain DBF4, hits give low values)?
Its normalized growth is 0.993.

What about the normalized growth (locus YDR054C, strain cdc34, hits give low values) of the same compound?
Its normalized growth is 0.959.

And the normalized growth (locus YDR226W, strain ADK1, hits give low values)?
The normalized growth was 0.985.

What about the normalized growth (locus YDR477W, strain SNF1, hits give low values) of the same compound?
The normalized growth was 0.947.

What about the normalized growth (locus YER123W, strain YCK3, hits give low values) of the same compound?
The normalized growth was 0.898.

What about the normalized growth (locus YER133W, strain GLC7, hits give low values) of the same compound?
Its normalized growth is 0.947.

What about the normalized growth (locus YFL009W, strain cdc4, hits give low values) of the same compound?
Its normalized growth is 0.983.

And the normalized growth (locus YFL029C, strain CAK1, hits give low values)?
The normalized growth was 0.98.

What about the normalized growth (locus YFR003C, strain YPI1, hits give low values) of the same compound?
Its normalized growth is 0.973.

What about the normalized growth (locus YFR019W, strain FAB1, hits give low values) of the same compound?
Its normalized growth is 0.948.

What about the normalized growth (locus YFR028C, strain CDC14, hits give low values) of the same compound?
Its normalized growth is 0.978.

What about the normalized growth (locus YGR040W, strain KSS1, hits give low values) of the same compound?
The normalized growth was 0.91.

And the normalized growth (locus YGR052W, strain FMP48, hits give low values)?
The normalized growth was 1.01.

And the normalized growth (locus YGR092W, strain DBF2, hits give low values)?
Its normalized growth is 0.898.

What about the normalized growth [2] of the same compound?
Its normalized growth is 0.965.

What about the normalized growth (locus YHR079C, strain IRE1, hits give low values) of the same compound?
Its normalized growth is 0.96.

What about the normalized growth (locus YHR082C, strain KSP1, hits give low values) of the same compound?
The normalized growth was 0.998.

What about the normalized growth (locus YHR205W, strain SCH9, hits give low values) of the same compound?
Its normalized growth is 0.959.

And the normalized growth (locus YIL147C, strain SLN1, hits give low values)?
Its normalized growth is 0.973.

And the normalized growth (locus YJL095W, strain BCK1, hits give low values)?
The normalized growth was 0.96.

What about the normalized growth (locus YJL128C, strain PBS2, hits give low values) of the same compound?
The normalized growth was 0.967.

And the normalized growth (locus YJL157C, strain FAR1, hits give low values)?
Its normalized growth is 0.906.

And the normalized growth (locus YJR016C, strain ILV3, hits give low values)?
The normalized growth was 0.987.

And the normalized growth (locus YJR066W, strain TOR1 (second series), hits give low values)?
The normalized growth was 0.895.

And the normalized growth (locus YJR066W, strain TOR1, hits give low values)?
The normalized growth was 0.973.

And the normalized growth (locus YKL048C, strain ELM1, hits give low values)?
Its normalized growth is 0.984.

What about the normalized growth (locus YKL067W, strain YNK1, hits give low values) of the same compound?
Its normalized growth is 0.962.

What about the normalized growth (locus YKL101W, strain HSL1, hits give low values) of the same compound?
Its normalized growth is 0.949.

And the normalized growth (locus YKL193C, strain SDS22, hits give low values)?
The normalized growth was 0.979.

What about the normalized growth (locus YKL203C, strain TOR2, hits give low values) of the same compound?
The normalized growth was 0.973.

What about the normalized growth (locus YLR113W, strain HOG1, hits give low values) of the same compound?
The normalized growth was 0.916.

What about the normalized growth (locus YLR133W, strain CKI1, hits give low values) of the same compound?
The normalized growth was 0.928.

And the normalized growth (locus YLR403W, strain SFP1, hits give low values)?
Its normalized growth is 0.886.

What about the normalized growth (locus YML070W, strain DAK1, hits give low values) of the same compound?
The normalized growth was 0.917.

What about the normalized growth (locus YMR001C, strain CDC5, hits give low values) of the same compound?
The normalized growth was 0.978.

And the normalized growth (locus YMR205C, strain PFK2 (second series), hits give low values)?
The normalized growth was 0.966.

What about the normalized growth (locus YMR277W, strain FCP1, hits give low values) of the same compound?
Its normalized growth is 0.981.

And the normalized growth (locus YNL006W, strain LST8, hits give low values)?
The normalized growth was 0.997.

What about the normalized growth (locus YNL020C, strain ARK1, hits give low values) of the same compound?
The normalized growth was 0.94.

And the normalized growth (locus YNL161W, strain CBK1, hits give low values)?
Its normalized growth is 0.98.

And the normalized growth (locus YNL183C, strain NPR1, hits give low values)?
Its normalized growth is 0.973.

And the normalized growth (locus YNL207W, strain RIO2, hits give low values)?
Its normalized growth is 0.972.

And the normalized growth (locus YNL222W, strain SSU72, hits give low values)?
The normalized growth was 0.973.

And the normalized growth (locus YNL307C, strain MCK1 (second series), hits give low values)?
The normalized growth was 0.917.

And the normalized growth (locus YOL078W, strain AVO1, hits give low values)?
Its normalized growth is 0.981.

What about the normalized growth (locus YOL136C, strain PFK27, hits give low values) of the same compound?
The normalized growth was 0.926.

What about the normalized growth (locus YOR061W, strain CKA2, hits give low values) of the same compound?
The normalized growth was 0.963.

And the normalized growth (locus YOR119C, strain RIO1, hits give low values)?
Its normalized growth is 0.985.

What about the normalized growth (locus YOR231W, strain MKK1, hits give low values) of the same compound?
Its normalized growth is 0.905.

What about the normalized growth (locus YOR329C, strain SCD5, hits give low values) of the same compound?
The normalized growth was 0.972.

And the normalized growth (locus YPL031C, strain PHO85, hits give low values)?
The normalized growth was 0.911.

And the normalized growth (locus YPL153C, strain RAD53, hits give low values)?
The normalized growth was 0.912.

And the normalized growth (locus YPL204W, strain HRR25, hits give low values)?
The normalized growth was 0.921.

What about the normalized growth (locus YPL209C, strain IPL1, hits give low values) of the same compound?
The normalized growth was 0.976.

What about the normalized growth (locus YPL256C, strain CLN2, hits give low values) of the same compound?
Its normalized growth is 0.917.

What about the normalized growth (locus YPR025C, strain CCL1, hits give low values) of the same compound?
Its normalized growth is 0.983.

And the normalized growth (locus YPR106W, strain ISR1, hits give low values)?
Its normalized growth is 0.971.

And the normalized growth (locus YPR111W, strain DBF20, hits give low values)?
Its normalized growth is 0.97.

And the normalized growth (strain NNK1, hits give low values)?
Its normalized growth is 0.981.

And the normalized growth (strain TSCII, hits give low values)?
The normalized growth was 0.983.

With `CC(=O)c1ccc(-c2cccs2)s1` as the compound, how does the normalized growth (locus YAL013W, strain DEP1, hits give low values) read?
The normalized growth was 0.95.

And the normalized growth (locus YBR229C, strain ROT2, hits give low values)?
Its normalized growth is 0.963.

And the normalized growth [1]?
Its normalized growth is 0.944.

What about the normalized growth (locus YDL134C, strain PPH21, hits give low values) of the same compound?
The normalized growth was 0.999.

And the normalized growth (locus YDR150W, strain NUM1, hits give low values)?
Its normalized growth is 0.953.

And the normalized growth (locus YEL061C, strain CIN8, hits give low values)?
Its normalized growth is 0.939.

And the normalized growth (locus YGR078C, strain PAC10, hits give low values)?
The normalized growth was 0.989.

And the normalized growth [2]?
The normalized growth was 0.58 (active).

What about the normalized growth (locus YHR087W, strain rtc3, hits give low values) of the same compound?
The normalized growth was 0.992.

What about the normalized growth (locus YJL187C, strain SWE1, hits give low values) of the same compound?
Its normalized growth is 0.978.

And the normalized growth (locus YJR075W, strain HOC1, hits give low values)?
Its normalized growth is 0.995.

And the normalized growth (locus YLR039C, strain RIC1, hits give low values)?
The normalized growth was 0.777 (active).

What about the normalized growth (locus YLR058C, strain SHM2 (second series), hits give low values) of the same compound?
Its normalized growth is 0.972.

And the normalized growth (locus YLR085C, strain ARP6, hits give low values)?
The normalized growth was 0.606 (active).

And the normalized growth (locus YLR262C, strain YPT6, hits give low values)?
Its normalized growth is 0.855.

What about the normalized growth (locus YML094W, strain GIM5, hits give low values) of the same compound?
Its normalized growth is 0.887.

What about the normalized growth (locus YMR219W, strain ESC1, hits give low values) of the same compound?
Its normalized growth is 0.981.

What about the normalized growth (locus YMR263W, strain SAP30, hits give low values) of the same compound?
The normalized growth was 1.

And the normalized growth (locus YMR307W, strain GAS1, hits give low values)?
The normalized growth was 0.95.

And the normalized growth (locus YNL128W, strain TEP1, hits give low values)?
The normalized growth was 0.98.

What about the normalized growth (locus YNL153C, strain GIM3, hits give low values) of the same compound?
Its normalized growth is 0.878 (active).

And the normalized growth (locus YNL298W, strain CLA4 (second series), hits give low values)?
The normalized growth was 0.901.

And the normalized growth (locus YNL322C, strain KRE1, hits give low values)?
Its normalized growth is 0.985.

What about the normalized growth (locus YNR030W, strain Alg12, hits give low values) of the same compound?
The normalized growth was 0.966.

What about the normalized growth (locus YPL055C, strain LGE1, hits give low values) of the same compound?
Its normalized growth is 0.9.

And the normalized growth (locus YPL241C, strain CIN2, hits give low values)?
Its normalized growth is 0.869.

What about the normalized growth (locus YPR135W, strain CTF4, hits give low values) of the same compound?
Its normalized growth is 0.69.
